Laboratory results from PubChem BioAssay AID2732 (Emory University Molecular Libraries Screening Center, 2010).
The campaign covered roughly 220,000 compounds. About 8,200 (3.7%) were called active.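 Rule for the calls: active = compounds that reduced the stress-induced luciferase reporter signal by more than about 70% of percent inhibition (limit read from the data); inactive = the rest.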 The list comes from a sample in which actives are over-represented; it also holds similar structures and randomly drawn compounds.

assay: inhibitors of CHOP promoter induction, primary screen, cell-based, unfolded protein response, luciferase reporter (AID 2732); settings: CHO-K1 CHOP-promoter luciferase, tunicamycin-induced, 15-18 h; at 10 µM; hits give high values;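 note: 0% = tunicamycin plus vehicle and 100% = wells without tunicamycin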

inhibition, active:
CCOC(=O)c1[nH]c2c(c1-c1ccccc1)C(=O)CC(c1ccc(Cl)cc1)C2 (stereo unspecified) 80.8%
Cc1nc2ccccc2nc1N/N=C/c1ccc(O)cc1O 74.5%
Cn1c(=O)c2c(nc(N/N=C/c3cccs3)n2Cc2ccc(Br)cc2)n(C)c1=O 79.6%
CCCCCCC(=O)N(O)C1CC(=O)N(c2ccccc2)C1=O (stereo unspecified) 106%
Cc1nn(-c2ccccc2)c(C)c1C(=O)OCC(=O)NC(=O)NC1CCCCC1 71.2%
O=C1NC(=Nc2ccc(Cl)cc2)SC1Cc1cccc(Cl)c1Cl (stereo unspecified) 94.3%
Cc1ccc(-c2csc(NC(=O)c3cccs3)n2)cc1 78.4%
COc1ccc(CCNC(=O)/C(C#N)=C2\N=C(NC(=O)c3cccs3)c3ccccc32)cc1 81.3%
CCN(CC)S(=O)(=O)c1ccc2nc(COC(=O)c3n[nH]c4ccccc34)[nH]c2c1 104%
Cc1cc(-c2n[nH]c(=S)n2/N=C/C(Br)=C/c2ccccc2)n[nH]1 106%
CCCc1ccc(-c2c(C)sc(NC(=O)c3ccnn3C)c2C#N)cc1 76.4%
CCOC(=O)N1CCN(C(=O)c2ccc3c(c2)N(Cc2ccc(C)cc2)CCS3)CC1 76.8%
O=C(Nc1nccs1)C1CCN(S(=O)(=O)c2ccc(Cl)c(C(F)(F)F)c2)CC1 70.1%
Cc1ccc(-c2nc(SCC(=O)Nc3ccccc3OC(F)F)c3c(C)c(C(=O)O)sc3n2)cc1 101%
CSCCC1NC2(C(=O)Nc3ccc(Cl)cc32)[C@@H]2C(=O)N(C3CCCC3)C(=O)[C@H]12 (stereo partly specified) 85.7%
COc1cccc(-c2cnc(OC(C)(C)C)nc2OC(C)(C)C)c1 91.8%
CC(C)c1ccc(N2CCN(C(=O)c3ccccc3NC(=O)/C=C(\C(=O)O)c3ccccc3)CC2)cc1 110%
COc1ccc(-n2c(SCC(=O)Nc3sc4c(c3C#N)CCCC4)nnc2-c2ccc(O)cc2)cc1 106%
CCN1CCN(c2cc3nc(C)n(Cc4ccccc4)c(=O)c3cc2NC(=O)c2ccccc2F)CC1 95.7%

inhibition, inactive:
Cc1ccc(OCC(=O)Nc2ccc(-c3nc4ncccc4o3)cc2)cc1 -4.24%
CCCc1nc(-c2ccccc2O)n(-c2ccccc2)n1 40.5%
COc1ccc(CN2C(=O)C(C)S/C2=N/N=C/c2ccco2)cc1 (stereo unspecified) 5.76%
O=C(NCCN1CCN(Cc2ccccc2)CC1)c1cc2c(=O)[nH]c3ccccc3c2s1 21.6%
CC(C)Cc1nnc(NC(=O)CCC(=O)Nc2ccc3cn[nH]c3c2)s1 -20.9%
O=C(c1ccc(Cl)cc1)N1N=C(c2ccccn2)CC1(O)C(F)(F)F (stereo unspecified) 6.12%
CCOC(=O)C1=C(CSc2nccn2C)NC(=O)NC1c1ccc(OC)cc1 (stereo unspecified) 34.2%
O=C1CC2(CC(c3ccc(Cl)cc3)=NO2)C(=O)N1c1ccccc1 (stereo unspecified) 18.6%
O=S(=O)(c1ccc2c(c1)OCCO2)N1CCc2ccccc21 32.4%
CCOc1cc(NC(=O)c2ccccn2)c(OCC)cc1NC(=O)c1ccc(OC)cc1 -5.86%
Nc1nc(Sc2ncccc2[N+](=O)[O-])n[nH]1 -14.3%
COc1ccc(CCNC(=O)c2ccco2)cc1 14.1%
CC(C)Nc1ncnc2c1nnn2Cc1ccccc1 21.7%
O=C(COC(=O)c1ccc[nH]c1=O)Nc1ccc2c(c1)OC(F)(F)O2 -4.76%
COc1ccc(Cc2cc(-c3ccc(F)cc3)n[nH]c2=O)cc1 15.3%
Cc1nc2ccccc2cc1O -6.19%
c1ccc(-c2nc(NCc3ccco3)c3ccccc3n2)cc1 8.64%
N#Cc1c(N)n(CCOC(=O)c2ccc(Cl)cc2)c2nc3ccccc3nc12 -17.1%
Oc1ccc(/C=N/NC2=NCCCCC2)c(O)c1 -12.1%
O=C(O)CCCCCCCCCC[n+]1ccccc1 -11.5%
COCC(=O)N=Nc1c(O)[nH]c2ccccc12 -14.7%
CCN(CC)C(=O)Oc1ccc(Br)cc1C(=O)Nc1ccc(F)c(Cl)c1 -9.25%
CN(C(=O)Nc1ccc(Cl)cc1)n1cnc2ccccc2c1=O 20.1%
CC(C)c1nc(N2CCOCC2)c(C#N)c2c1COC(C)(C)C2 60.3%
CC1CC(=O)Nc2ccccc2N1S(=O)(=O)c1cccs1 (stereo unspecified) 4.64%
Cc1cccc(S(=O)(=O)CC(=O)Nc2nc(-c3ccccc3)cs2)c1 -8.42%
CCC(=O)c1ccc(OCC(O)CN2CC(C)OC(C)C2)cc1 (stereo unspecified) -8.55%
O=C(c1ccccn1)c1ncc(C(F)(F)F)cc1Cl 23.4%
COc1ccc2c(c1)C(=C(C#N)C#N)C(=O)N2CCc1ccccc1 -16.5%
CC1CC2C3CCC4=CC(=O)C=C[C@]4(C)[C@@]3(F)[C@@H](O)C[C@]2(C)[C@@]1(O)C(=O)CO (stereo partly specified) 4.18%
CCCCC(CC)CNC(=O)CCCCn1c(=O)[nH]c2ccsc2c1=O (stereo unspecified) 10.3%
Cc1cc(=O)oc2cc(OCCC[n+]3ccccc3)ccc12 3.91%
Cc1ccc(N2C(=O)CN=C2Nc2nc(C)cc(C)n2)cc1 17%
O=c1c(-c2ccc3c(c2)OCCO3)c(C(F)(F)F)oc2cc(O)cc(O)c12 13.2%
CCn1c(/C=C/c2ccc([N+](=O)[O-])o2)nc2ccccc2c1=O 5.31%
CCCCN(CCCC)CC(O)Cn1c2ccccc2c(=O)c2ccccc21 (stereo unspecified) 11%
CN(C)CCCn1c(SCCN2C(=O)c3ccccc3C2=O)nc2ccccc2c1=O 4.6%
O=C1CC(Cc2ccc(Cl)cc2)C(=O)N1c1cc(Cl)ccn1 (stereo unspecified) 7.86%
CCn1c(SCC(=O)Nc2sc(C)c(C)c2C#N)nnc1C1CC1 5.65%
Nc1cccc(S(=O)(=O)Nc2ccc(SC(F)F)cc2)c1 6.78%
CCC1(CC)Cc2ccccc2-c2nc3ccccc3c(=O)n21 16.7%
CC(=O)N1CCN(CC(=O)Nc2ccc(SC(F)F)cc2)CC1 16.9%
O=C(CN1CCCCC1)Nc1ccccc1Cl 10.1%
c1csc(-c2nnc(COc3ncnc4sccc34)o2)c1 4.38%
CC1(C)CC(=O)C=C(Nc2ccccc2)C1 5.42%
Cc1ccc(-c2cc(C(=O)N/N=C/C=C/c3ccccc3)n[nH]2)o1 13.4%
O=C(Nc1ccc(N2CCN(C(=O)c3ccccc3)CC2)c(Cl)c1)c1ncn[nH]1 37.5%
COc1cc(SC)ccc1C(=O)Nc1cc(C)ccn1 37.2%
C/C=C(/C)C(=O)O[C@@H]1c2cc3c(c4c2[C@@]2(CO4)C(=O)C(OC)=C(OC)C=C2C[C@@H](C)[C@H]1C)OCO3 2.19%
CC1CN(c2nc(Nc3ccccc3)nc(N)c2[N+](=O)[O-])CC(C)O1 (stereo unspecified) 9.58%
S=c1nc2ccccc2c2nc(-c3cccnc3)[nH]n12 -22.9%
CN(CC(=O)Nc1ccccc1[N+](=O)[O-])Cc1ccc(Br)cc1 5.7%
Cc1nc(/N=C(\N)NC(=O)NC2CCCCC2)nc2ccccc12 33.5%
CCCCNc1nc2c(c(=O)n(C)c(=O)n2C)n1Cc1cccc(OC)c1 17.1%
Cc1onc(-c2ccccc2)c1C(=O)N=C(N)c1ccc(Cl)cc1 6.38%
CC1CC(C)(C)n2c(O)c(N=NC(N)=S)c3cccc1c32 (stereo unspecified) 21.3%
COc1ccc(S(=O)(=O)N2CCCC2)c(C)c1C 31.7%
O=C(O)c1ccccc1C(=O)Nc1ccccc1[N+](=O)[O-] -7.32%
COc1ccc(CNC(=O)CCC(=O)Nc2nnc(C(C)C)s2)cc1 11.9%
O=C(NC1CC1)c1cccc(Br)c1 20.9%
Brc1ccc(-c2noc(-c3ccccc3)n2)o1 26.1%
CN(C)/C=C(/C(=O)c1ccc(Cl)c(Cl)c1)c1nnnn1-c1ccccc1 -4.76%
Cc1cc2nc3c(=O)n(Cc4ccccc4)c(=O)[nH]c3nc2cc1N 3.92%
O=C(CN1CCN(Cc2ccccc2)CC1)NC(c1ccccc1)c1ccccc1 -8.53%
Cc1ccc(Oc2nc(-c3ccccn3)nc3ccccc23)cc1 -40.5%
Cc1nnc(SC(C(=O)c2ccccc2)c2ccccc2)[nH]c1=O (stereo unspecified) -8.07%
Cc1ccc(-c2c[n+](CC(=O)Nc3ccccc3)c3n2CCC3)cc1 16.6%
CCN(CC)CCCNC(=O)CCc1ccccc1 0.68%
CC1Cc2ccccc2N1S(=O)(=O)c1ccc(Cl)nc1 (stereo unspecified) 9.84%
O=C(Nc1nnc(SCc2c(Cl)cccc2Cl)s1)c1cccc([N+](=O)[O-])c1 30.6%
Cc1ccc(C)c2[nH]c(=O)c(CN(Cc3cccnc3)C(=S)NCc3ccco3)cc12 2.47%
CCc1cc(Br)ccc1NC(=O)C1CCCO1 (stereo unspecified) -17.3%
O=C(Nc1ccc(Cl)cc1)Nc1ccc(Oc2cccnc2)nc1 15.6%
Cc1cc(NC(=O)CSc2nc3ccccc3n2CC(C)C)no1 -2.4%
COC(=O)NC1(C(F)(F)F)NC(=O)N(C2CCCCC2)C1=O (stereo unspecified) 2.29%
COC(=O)c1cn(C(=O)c2ccc(Cl)cc2)c2ccccc12 9.55%
O=C(Nc1cccnc1Oc1ncnc2cc(Cl)ccc12)c1ccc(F)cc1 -24.4%
